Active and inactive are the calls of the source. Unless noted, how the calls were made is not given here.

Test [1] concerns Wnt5a (protein binding on small-molecule microarray). Briefly: Wnt5a binders on small-molecule microarray, primary screen, biophysical, 635/667 nm fluorescence (AID 1142).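 Further: fluorescence read at 667 nm with signal to noise per printed feature.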 The following applies: 635 nm fluorescence, higher = more signal.
The nature of test [2]: cell viability in Huh7 cells, primary screen, cytotoxicity control for HCV replication inhibitor project, CellTiter-Glo luminescence, basal, 48 h (AID 1143).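 Further: Huh7 hepatoma cells carrying a hepatitis C replication reporter with no stimulus; test concentration not given here.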 The following applies: Huh7 HCV replicon, higher = more signal, called active from +8 up or from −8 down.
Test [3] in a line: P. aeruginosa biofilm formation inhibitors, primary screen, PAO1 strain, BacTiter-Glo luminescence, LB-PBS (AID 1144). The following applies: 12 h, higher = more signal.
Test [4] is described as follows: CREB reporter modulators without forskolin, primary screen, cell-based, PC12, CRE-LacZ reporter, unstimulated (AID 1145). The following applies: no forskolin, luminescence, 4.5 h, higher = more signal, called active from +8 up or from −8 down.
The nature of test [5]: CREB reporter modulators under forskolin, primary screen, cell-based, PC12, CRE-LacZ reporter, forskolin-stimulated (AID 1146).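 Further: PC12 cells with 6xCRE LacZ reporter stimulated by forskolin 10 µM; beta-galactosidase reporter signal reflecting CREB driven transcription.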 The following applies: luminescence, 4.5 h, higher = more signal, called active from +8 up or from −8 down.
Test [6] has as its target Streptavidin (Streptomyces avidinii) (UniProt P22629). Briefly: streptavidin binders on small-molecule microarray, primary screen, artefact control for SMM compound annotation, biophysical, 635/667 nm fluorescence (AID 1147).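 Further: signal reflects streptavidin binding to arrayed compounds as a control protein.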 As to conditions: streptavidin binding, higher = more signal.
Test [7] can be described thus: small-molecule binders of probe aInhba, primary screen, biochemical, small-molecule microarray, 635/667 nm fluorescence (AID 1148).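 Further: score merges 667nm spot fluorescence with signal-to-noise for antibody binding to printed compounds.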 As to conditions: higher = more signal.
For test [8], the target named is Torsin-1A (Homo sapiens) (UniProt O14656). Briefly: torsin A binders from cell lysate, primary screen, small-molecule microarray, wild-type, 635/667 nm (AID 1149). The following applies: COS7 hTOR1A-WT lysate, 635 nm fluorescence, higher = more signal.
The target is the same in test [9]. Briefly: small-molecule binders of mutant TOR1A in lysate, primary screen, cell lysate, small-molecule microarray, COS7 lysate, 635/667 nm fluorescence (AID 1150).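 Further: score pools 667 nm emission and signal to noise measuring lysate protein binding.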 The following applies: COS7 hTOR1A mutant lysate, 635 nm fluorescence, higher = more signal.
Test [10] relates to Sonic hedgehog protein (Shh). Briefly: small-molecule binders of Shh protein, primary screen, biochemical, small-molecule microarray, 635/667 nm fluorescence (AID 1151).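 Further: Shh protein binding to compounds spotted on small-molecule microarray slides; score combines spot fluorescence intensity with signal-to-noise across triplicate slides.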 As to conditions: small-molecule microarray binding, 635 nm fluorescence; higher = more signal.

Sequence of Streptavidin (Streptomyces avidinii) (P22629 whole entry, looked up): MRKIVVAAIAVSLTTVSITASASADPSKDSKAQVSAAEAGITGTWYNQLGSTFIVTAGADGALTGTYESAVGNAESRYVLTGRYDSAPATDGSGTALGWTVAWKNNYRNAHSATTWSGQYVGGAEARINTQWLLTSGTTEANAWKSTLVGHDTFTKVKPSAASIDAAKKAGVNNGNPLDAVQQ
Sequence of Torsin-1A (Homo sapiens) (O14656 whole entry, looked up): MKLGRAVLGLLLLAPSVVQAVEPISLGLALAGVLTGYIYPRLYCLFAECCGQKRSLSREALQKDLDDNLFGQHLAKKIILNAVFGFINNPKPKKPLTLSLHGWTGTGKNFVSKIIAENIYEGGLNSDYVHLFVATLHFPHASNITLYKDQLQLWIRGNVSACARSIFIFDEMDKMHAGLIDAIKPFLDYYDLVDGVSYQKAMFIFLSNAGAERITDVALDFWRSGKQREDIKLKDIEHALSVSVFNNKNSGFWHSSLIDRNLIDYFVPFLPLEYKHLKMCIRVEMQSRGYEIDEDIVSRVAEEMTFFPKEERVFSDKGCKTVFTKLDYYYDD

`CC(=O)NCCCC[C@@H]1NC(=O)[C@H]2C[C@@H](C(=O)NCCCCCC[N+](C)(C)C)[C@@H](c3cccc(OCCO)c3)N2C1=O`: the composite z-score in test [1] was 0.408; in test [6] it was 0.927; in test [7], -0.149; with Torsin-1A (Homo sapiens) [8], 1.07; with Torsin-1A (Homo sapiens) [9], 0.59; in [10], 2.26. Also, the z-score is -2.49 (inactive) in test [2], -1.01 (inactive) in [3], -0.801 (inactive) in [4] and -0.812 (inactive) in [5].
As to `CC(C)(C)N1CC=CC23O[C@@H]4/C=C\CCCOC(=O)C4[C@H]2C(=O)N(CCO)[C@@H]3C1=O` (stereo not given in full), the composite z-score in [1] is 0.501; in [6] it was -0.801; in test [7] it was -0.416; with Torsin-1A (Homo sapiens) [8] it was -0.769; in the test with Torsin-1A (Homo sapiens) [9], -0.875; in test [10] it was -0.131. In addition, the z-score in test [2] is 0.0369 (inactive); in test [3], -0.647 (inactive); in test [4], -0.492 (inactive); in [5], -0.533 (inactive).
Turning to `CCOC(=O)[C@H]1C[C@H]2O[C@@]23C[C@H]1C(=O)N1CCCC1[C@@H]3O[Si](C)(C)C(C)(C)C` (stereo not given in full), the composite z-score in [1] is -0.489; in test [6], -0.266; in test [7] it was -0.245; with Torsin-1A (Homo sapiens) [8] it was -0.235; in the test with Torsin-1A (Homo sapiens) [9], -0.178; in [10], 1.1. Moreover, the z-score in test [2] was -2.14 (inactive); in test [3], 0.209 (inactive); in test [4] it was -1.59 (inactive); in test [5], -0.852 (inactive).
Regarding `Cc1ccc(S[C@]2(C(=O)NCc3ccccc3)CC(=O)N(Cc3ccccc3Cl)[C@@H]2c2ccc(CO)cc2I)cc1`, the composite z-score is -0.657 in test [1]; -0.15 in [6]; -0.0963 in test [7]; -2.03 with Torsin-1A (Homo sapiens) [8]; -1.65 with Torsin-1A (Homo sapiens) [9]; 0.262 in test [10]. For the same molecule, the z-score is -1.68 (inactive) in [2], -1.12 (inactive) in [3], -0.258 (inactive) in test [4] and 1.72 (inactive) in test [5].
With `O=C1OCCC=C[C@H]2OC34C=CCN(Cc5ccccc5)C(=O)[C@H]3N(CCCCCCO)C(=O)[C@@H]4C12` (stereo not given in full), the composite z-score in [1] was -0.751; in [6] it was -0.887; in test [7], -0.441; with Torsin-1A (Homo sapiens) [8] it was -1.92; with Torsin-1A (Homo sapiens) [9], -1.4; in test [10], 0.628. The z-score in [2] was 0.404 (inactive); in test [3], -0.616 (inactive); in test [4], -0.761 (inactive); in [5] it was -0.395 (inactive).
On to `COc1cccc(C(=O)O[C@H]2CC[C@]3(C)C4=C(CCC3C2(C)C)[C@]2(C)CC[C@H]([C@H](C)CCCC(C)C)[C@@]2(C)CC4)c1` (stereo not given in full), for which the composite z-score in [1] was 0.0406; in test [6] it was 0.184; in test [7], -0.157; with Torsin-1A (Homo sapiens) [8], 0.637; with Torsin-1A (Homo sapiens) [9], 0.216; in test [10], 0.425. Further, the z-score was -1 (inactive) in test [2], -1.11 (inactive) in test [3], 1.21 (inactive) in test [4] and -0.687 (inactive) in [5].
As for `COc1ccc(C(=O)Nc2cccc(CN3C(=O)[C@@]4(O[C@@H](CCn5cc(CCO)nn5)[C@H]([Si](C)(C)c5ccc(OC)cc5)[C@H]4C)c4ccccc43)c2)cc1`, the composite z-score in test [1] came out at 0.504; in [6], 0.37; in test [7] it was 0.0184; in the test with Torsin-1A (Homo sapiens) [8] it was 0.503; with Torsin-1A (Homo sapiens) [9] it was 0.347; in [10] it was 1.72. Also, the z-score is -8.01 (active) in test [2], -0.609 (inactive) in test [3], 8.36 (active) in test [4] and -1.29 (inactive) in test [5].
With `COCCOC(=O)N1C(=O)[C@@]2(c3cc(C#CC4(O)CCCCCC4)ccc31)[C@H](C(=O)N1CCCCCCC1)[C@H]1C(=O)O[C@H](c3ccccc3)[C@H](c3ccccc3)N1[C@@H]2c1ccccc1OCCO`, the composite z-score in test [1] was found to be 0.647; in test [6] it was 1.96; in test [7], 1.22; with Torsin-1A (Homo sapiens) [8] it was 0.601; in the test with Torsin-1A (Homo sapiens) [9], 1.26; in test [10], 1.37. In addition, the z-score was -5.2 (inactive) in test [2], 0.148 (inactive) in test [3], 0.749 (inactive) in test [4] and -0.551 (inactive) in [5].
With `O=C1C[C@@](C(=O)NC2CC2)(c2ccc([N+](=O)[O-])cc2)[C@@H](c2ccc(CO)cc2)N1CC12CC3CC(CC(C3)C1)C2`, the composite z-score in test [1] is 0.382; in [6] it was 0.465; in test [7], -0.0736; with Torsin-1A (Homo sapiens) [8], 0.477; in the test with Torsin-1A (Homo sapiens) [9] it was -0.176; in [10] it was 0.777. For the same molecule, the z-score is -4.42 (inactive) in [2], -0.752 (inactive) in test [3], -0.529 (inactive) in test [4] and -1.12 (inactive) in [5].
For `[N-]=[N+]=NCc1ccccc1[C@@H]1OC(c2ccc(OCCCO)cc2)=N[C@]1(Cc1ccccc1)C(=O)N1CCCCC1`, the composite z-score in test [1] was 0.663; in test [6] it was 0.466; in [7], 0.288; in the test with Torsin-1A (Homo sapiens) [8], -0.451; with Torsin-1A (Homo sapiens) [9], -0.271; in test [10], 0.0721. In addition, the z-score was -3.77 (inactive) in test [2], -0.641 (inactive) in [3], 1.56 (inactive) in test [4] and -0.546 (inactive) in [5].
Consider `COC(=O)[C@@]1(Cc2ccc(F)cc2)[C@H]2c3cc(C(=O)N4CCCC4)n(Cc4cccc5ccccc45)c3C[C@H]2CN1C(=O)c1ccccc1`, for which the composite z-score in test [1] was 0.255; in test [6] it was 0.95; in test [7], 0.434; with Torsin-1A (Homo sapiens) [8] it was 0.341; with Torsin-1A (Homo sapiens) [9], -0.0286; in test [10] it was -0.408. Further, the z-score in [2] was -1.8 (inactive); in [3], 0.233 (inactive); in test [4], 0.397 (inactive); in test [5] it was 0.422 (inactive).
Regarding `C=CCOC(=O)[C@@H]1[C@H]2C(=O)O[C@H](c3ccccc3)[C@H](c3ccccc3)N2[C@H](c2ccc(OCCOC(=O)[C@@H]3C[C@@H]4C(=O)NCC(=O)N4[C@@H]3c3cccc(OCCO)c3)cc2)[C@@]12C(=O)Nc1ccc(I)cc12`, the composite z-score is 1.02 in test [1]; -0.0506 in test [6]; 0.458 in [7]; 1.56 with Torsin-1A (Homo sapiens) [8]; 1.17 with Torsin-1A (Homo sapiens) [9]; 2.1 in test [10]. Besides, the z-score in test [2] was 0.0025 (inactive); in [3], -0.0754 (inactive); in test [4], -0.545 (inactive); in test [5], -0.844 (inactive).
`O=C1OCCC=C[C@H]2OC34C=CCN(c5ccc6ccccc6c5)C(=O)[C@H]3N(CCCCCO)C(=O)[C@@H]4C12` (stereo not given in full): the composite z-score in [1] is -0.288; in [6], 0.136; in test [7] it was -0.0471; in the test with Torsin-1A (Homo sapiens) [8], 0.592; with Torsin-1A (Homo sapiens) [9], 1.8; in test [10] it was 0.157. Also, the z-score is 0.0855 (inactive) in test [2], -1.17 (inactive) in test [3], 0.0645 (inactive) in [4] and -0.206 (inactive) in test [5].
With `Cc1ccc(S[C@]2(C(=O)NC3CC3)CC(=O)N(Cc3ccccc3)[C@@H]2c2ccc(CO)cc2)cc1`, the composite z-score in test [1] was -0.144; in test [6], -0.807; in test [7] it was -0.0762; with Torsin-1A (Homo sapiens) [8], -0.559; with Torsin-1A (Homo sapiens) [9], -0.906; in test [10] it was -0.863. For the same molecule, the z-score was 0.103 (inactive) in test [2], 0.396 (inactive) in [3], -0.295 (inactive) in test [4] and 0.473 (inactive) in [5].

The record behind these values is PubChem BioAssay.
